HSF-1 act = increases HSF-1 driven luciferase reporter signal | NIH3T3-HGL HSF-1 luciferase reporter, MG132, 8 h; 100% = twice DMSO control signal | activation, % at 9 µM | hit rate 1.7% among 300,000 | AID 504408;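 active means mean replicate activation of at least 50% with a set share of replicates each reaching 50%; inconclusive means only one of those two conditions met; inactive means mean below 50% and too few replicates reaching it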
LMP1 NFkB inh = reduces LMP1-driven NF-kappaB luciferase signal; inhibition, % at 12.5 µM; LMP1-induced NF-kappaB luciferase reporter cells, luminescence; AID 504558; hit rate 0.69% among 350,000; in the data active means inhibition above about 41%; inconclusive means no clear call, values can overlap the other calls
LGR2 antag = inhibitors of bursicon-induced Drosophila LGR2 receptor cAMP signaling. HEK293 LGR2, CRE-luciferase, bursicon-stimulated, 4 h. inhibition, % at 9.99 µM. hit rate 0.35% among 380,000. AID 720647;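 active means drop in luminescence signal, shown as inhibition above about 50% in the replicate tests, limit read from the data, passing the limit was not always enough; inconclusive means probably only some replicates passing the limit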;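 further: agonist challenge used bursicon conditioned medium at about half maximal strength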
HSF1 inh = HSF1 inhibition. NIH3T3-HGL HSE-luciferase, MG132-induced, luminescence 8 h; active compounds read low. activity change, negative = inhibition, % at 7.5 µM (by protocol). hit rate 0.77% among 300,000. AID 2098;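 active means more than half of replicate wells show activity change below -50%, luminescence cut by over half; inconclusive means some wells, but at most half, below -50%; inactive means no replicate well below -50%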;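 further: luciferase reports HSF-1 transcriptional activity via heat shock element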
TWEAK Fn14 block = blocks TWEAK-Fn14 interaction in a reporter cell assay; inhibition, % at 10 µM; TWEAK-stimulated Fn14 reporter cells, luciferase luminescence, 8 h; hit rate 2% among 360,000; in the data active means inhibition above about 50%
TROY signal inh = TROY signaling inhibition; hit rate 0.98% among 360,000; Q293 LMP1-TROYcd NF-kB luciferase reporter, 4 h; inhibition, % at 10 µM;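 active means compounds whose plate-normalised and pattern-corrected inhibition of the luciferase reporter signal at the single screening dose is 50% or more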
Hits are given with their value; – = inactive; ? = inconclusive; · = no result given. Hits are enriched below; roughly 3.6% of the tested compounds scored in any of these assays.

SMILES	HSF-1 act	LMP1 NFkB inh	LGR2 antag	HSF1 inh	TWEAK Fn14 block	TROY signal inh
CCCCNC(=S)N/N=C1\C(=O)c2cccc3cccc1c23	–	–	·	–	–	–
COc1ccccc1N(CC(O)CN1CCC(C)CC1)S(=O)(=O)c1ccccc1 (configuration not stated)	56.7	–	–	–	–	–
COc1ccc(-c2nn(-c3ccccc3)cc2/C=N/NC(=O)c2cccc(S(=O)(=O)Nc3ccccc3Cl)c2)cc1	–	–	–	–	56	–
N=c1c(S(=O)(=O)c2ccc(Cl)cc2)cc2c(=O)n3ccccc3nc2n1Cc1ccco1	137	–	–	–	53	–
O=C1/C(=C/c2ccncc2)Cc2ccccc21	–	–	–	–	–	–
CN(C)c1ccc(/C=N/NC(=O)c2cccc(N3CCCC3=O)c2)cc1	–	–	–	-82	–	–
CC(C)NC(=O)N(C)C[C@@H]1Oc2ccc(NS(=O)(=O)c3ccc(Cl)cc3)cc2C(=O)N([C@@H](C)CO)C[C@H]1C	·	·	–	·	·	·
C/C=C/c1ccc2c(c1)O[C@H](CN(C)C(=O)CN1CCOCC1)[C@@H](C)CN([C@@H](C)CO)S2(=O)=O	·	·	–	·	·	·
CC(=NNC(=S)N1CC2CCC(CC2)C1)c1ccccn1	·	–	?	·	–	–
COc1cc(C(=O)Nc2cc(C)ccn2)ccc1OCC(=O)N1CCOCC1	–	–	–	–	93	–
CCOc1ccc2nc(SCC(=O)c3ccccc3)sc2c1	–	–	–	–	–	–
CC(=O)N(C)C[C@H]1[C@@H](c2ccc(-c3cccnc3)cc2)[C@@H](CO)N1C(=O)C1CC1	·	·	–	·	·	·
CC(=O)Oc1ccc(C#C/C=C2\c3ccccc3C(=O)N2c2ccccc2)cc1	·	–	·	·	51	–
Cc1ccc(-c2csc(NC(=O)c3cc([N+](=O)[O-])ccc3N3CCOCC3)n2)cc1	–	–	–	–	–	–
Cc1ccc(-c2nc(NC(=O)CSc3nnc4scc(-c5ccccc5)n34)ns2)cc1	–	–	–	–	–	52
CCOC(=O)N1CCC(Nc2c(N3CCN(c4cc(Cl)ccc4C)CC3)c(=O)c2=O)CC1	–	–	–	–	–	–
CCNC(=O)[C@@H]1[C@@H](CO)[C@@H]2Cn3c(cccc3=O)[C@H]1N2Cc1cc(F)ccc1F	·	·	–	·	·	·
CCCC(=O)Nc1ccc2c(c1)C(=O)N(C)C[C@H](OC)[C@H](C)CN(S(=O)(=O)c1cn(C)cn1)[C@@H](C)CO2	·	·	–	·	·	·
O=C(c1ccccc1)N1CCC(c2nc(-c3ccc(S(=O)(=O)N4CCOCC4)cc3)no2)CC1	–	–	·	–	62	·
COc1ccc(-c2ccc3c(c2)[C@@H]2[C@@H](CCN2C(=O)Cc2ccccc2)[C@@H](CO)N3C)cc1	·	·	–	·	·	·
C/C(CC(=O)Nc1ccc(Cl)cc1C(F)(F)F)=N\NC(=O)c1cccs1	64.6	–	–	–	–	–
O=C(Nc1ccccc1NC(=O)c1ccccc1F)c1ccccc1F	58	–	–	–	–	–
CC(CNC1CCCCC1)OC(=O)c1ccccc1 (configuration not stated)	·	62.5	–	·	–	–
COc1ccc(-c2nn(C)c3sc(C(=O)NCc4ccco4)cc23)cc1OC	–	–	·	–	–	–
C[C@@H]1CN([C@@H](C)CO)C(=O)c2cc(NS(=O)(=O)c3cn(C)cn3)ccc2O[C@H]1CN(C)Cc1ccc2c(c1)OCO2	·	·	–	·	·	·
SMILES	HSF-1 act	LMP1 NFkB inh	LGR2 antag	HSF1 inh	TWEAK Fn14 block	TROY signal inh
O=C(/C=C/c1cc(Br)ccc1O)c1ccco1	?	–	–	–	62	–
O=C(O)CC1Sc2ccccc2NC1=O (configuration not stated)	–	–	·	–	–	–
COc1ccc(N/N=C(\C#N)C(=N)SCc2ccccc2)cc1	–	–	67	–	77	52
COc1ccc(C(=O)Nc2nnc(SCC(=O)NC3CCCC3)s2)c(OC)c1	–	–	–	–	74	–
CN(C)C1(CNC(=O)Nc2ccccc2)CCCCC1	–	42	–	–	–	–
CC1C=NC(S(=O)(=O)N2CC[C@@H]3[C@@H](CO)N(C)c4ccc(-c5ccccc5)cc4[C@@H]32)=N1 (some centres not stated)	·	·	–	·	·	·
CN(Cc1ccccc1)C(=O)c1ccccc1NC(=O)C1=CSCCO1	–	–	–	-76	–	–
CCn1c(C(C#N)/C(=N\S(=O)(=O)c2cccs2)c2ccccc2)nc2ccccc21 (configuration not stated)	–	–	–	-66.1	–	–
O=C(NN/C(=N/S(=O)(=O)c1ccc(Cl)cc1)c1ccccc1)c1ccc(O)cc1	60.5	–	–	–	–	–
C[C@H](CO)N1C[C@H](C)[C@H](CN(C)S(=O)(=O)c2cccs2)Oc2c(NS(=O)(=O)c3ccccc3)cccc2C1=O	·	·	–	·	·	·
COc1ccc(S(=O)(=O)Nc2ccc3c(c2)C(=O)N([C@@H](C)CO)C[C@H](C)[C@H](CN(C)C)OCCCC[C@H](C)O3)cc1	·	·	–	·	·	·
COc1ccc(CC(=O)N2CCOCC2)cc1	–	–	·	–	99	–
Cc1ccc(-n2c(C)cc(C(=O)COc3c(CO)cc(F)cc3CO)c2C)cc1C	56	–	–	–	–	–
Cc1noc(C)c1NC(=O)N(C)C[C@H]1OCCCC[C@@H](C)Oc2ccc(NC(=O)c3ccncc3)cc2C(=O)N([C@@H](C)CO)C[C@@H]1C	·	·	–	·	·	·
O=c1c2ccccc2cnn1Cc1ccc(Cl)c(Cl)c1	–	–	–	–	–	–
COc1ccc(CCNC(=O)c2cc3c(=O)n4ccccc4nc3n(CCCN3CCOCC3)c2=N)cc1	–	–	–	–	–	–
COc1ccc(C(=O)Nc2ccc(Cl)c(S(=O)(=O)Nc3ccccc3OC)c2)cc1	–	–	–	–	81	53
CN(C)S(=O)(=O)c1cccc(NC(=S)NC23CC4CC(CC(C4)C2)C3)c1	–	–	–	–	62	–
Cc1cc(C(=O)COC(=O)c2ccc(Br)o2)c(C)n1C	?	–	–	–	–	–
C[C@@H]1CN([C@H](C)CO)C(=O)c2cccc(NC(=O)C3CC3)c2O[C@H]1CN(C)Cc1ccc2c(c1)OCO2	·	·	–	·	·	·
Cc1cc(-c2ccncc2)n2ncc(-c3ccccc3)c2n1	·	·	–	·	–	–
CCOc1cc(C2c3c(n[nH]c3C)C(=O)N2c2ccc(Br)cc2)ccc1O (configuration not stated)	–	–	·	–	–	50

Assay outcomes from PubChem.
